The structures appear in SMILES notation.

The target in this test is Solute carrier family 2, facilitated glucose transporter member 1 (Homo sapiens) (UniProt P11166). As to the kind of experiment: ST_JUDE_LEISH: Cytotoxicity at 2uM final concentration against transgenic Leishmania Mexicana promastigotes LmGLUT1 that are glucose transport deficient and complemented with the human glucose transporter GLUT1. Activity is measured by DNA content using SYBR green in vitro. Type of test: functional.
Chain of Solute carrier family 2, facilitated glucose transporter member 1 (Homo sapiens) (P11166 whole entry): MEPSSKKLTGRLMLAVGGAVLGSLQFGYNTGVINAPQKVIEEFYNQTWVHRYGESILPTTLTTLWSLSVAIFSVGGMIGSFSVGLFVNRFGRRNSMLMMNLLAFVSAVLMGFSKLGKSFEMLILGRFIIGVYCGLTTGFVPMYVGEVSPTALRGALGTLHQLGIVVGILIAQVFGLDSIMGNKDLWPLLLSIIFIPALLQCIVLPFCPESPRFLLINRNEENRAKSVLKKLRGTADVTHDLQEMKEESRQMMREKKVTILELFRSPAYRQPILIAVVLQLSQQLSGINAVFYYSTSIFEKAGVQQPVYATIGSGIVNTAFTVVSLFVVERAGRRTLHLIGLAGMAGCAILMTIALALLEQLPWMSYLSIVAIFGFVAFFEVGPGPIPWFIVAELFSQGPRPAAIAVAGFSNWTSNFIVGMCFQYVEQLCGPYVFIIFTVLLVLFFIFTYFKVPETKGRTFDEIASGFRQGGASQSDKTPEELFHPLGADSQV
Consider `CC(=O)Oc1ccc(C(=O)Oc2ccccc2C#CC#N)cc1OC(C)=O`, for which the inhibition is -2.02%.
For `CC(=O)Nc1nc(C(=O)Nc2ccc(-c3ccc(-c4nc5cccc(C)c5[nH]4)cc3)cc2)cs1` the value was 10.7%; for `O=C(c1ccc(-c2ccc(-c3nc4cc(C(F)(F)F)ccc4[nH]3)s2)cc1)N1CCN(CCc2ccccc2)CC1`, 5.29%.
For `Cc1cc(=O)c(-c2ccc(Oc3ccc(Cl)cc3Cl)cc2)c(C)[nH]1` the value was 2.15%.
Then `c1ccc(CN2CCC(NCc3ccc(-c4cncc5ccccc45)cc3)CC2)cc1`, with 0.33%.
Turning to `COc1ccc(NC(=O)NC2CCN(c3ccnc4cc(Cl)ccc34)CC2)cc1`, the inhibition is 3.93%.
Then `CCCCCCSc1nnc(COc2cccc3ccccc23)n1-c1ccc(OC)cc1`, with 11%; and `CC(=O)c1sc2ccccc2c1O`, with -1.09%; and `CCCN(CC1CC1)c1ncc(-c2cccc(CNCc3ccccc3O)c2)cn1`, with -1.8%.
Then `CN(C)C=Nc1ccc(OCCCCCCOc2ccc(N=CN(C)C)cc2)cc1`, with 3.14%; and `Nc1nc(N)c2c(ccc3c2ccn3Cc2ccc(-c3ccccc3)cc2)n1`, with 113%; and `O=C(Nc1cc(C(F)(F)F)cc(C(F)(F)F)c1)c1cc(C(F)(F)F)cc(C(F)(F)F)c1`, with 0.3%.
For `Cn1cncc1CCCN(Cc1ccc(-c2ccc(C(F)(F)F)cc2)cc1)C(=O)Cn1c(CCc2cccc(F)c2F)cc(=O)c2cccnc21` the value was 2.28%; for `CCn1ncc(Cl)c1CN(C)S(=O)(=O)c1ccc2ccccc2c1`, 5.72%; for `CC(C)N1CCN(C(CN2CCN(CCCOc3ccccc3-c3ccccc3)CC2)c2ccc(F)cc2)CC1` (stereo not given), 6.32%.
As for `COc1ccc(-c2cn3c(C(=O)Nc4ccccc4Cl)c(-c4ccccc4)c4c3n2CCCC4)cc1`, the inhibition was found to be 0.33%.
Consider `NC(=O)C1CCN(Cc2ccc(-c3ccc(-c4nc5cc(F)ccc5[nH]4)cc3)cc2)CC1`, for which the inhibition came to 12.7%.
Then `CC(C)NCc1ccc(-c2cccc(NC(=O)c3cccc(C#N)c3)c2)cc1`, with 2.87%; and `Cc1nc(C)c(CC(=O)Nc2ccc(-c3cccc(-c4nc5cccc(C)c5[nH]4)c3)cc2)s1`, with 2.82%; and `COc1ccc(OC)c(-c2ccc(O)c(CNCC(C)c3ccccc3)c2)c1` (stereo not given), with -0.66%.
Then `Oc1ccc(CN2CCC(N3CCN(CCc4ccccc4)CC3)C(O)C2)cc1Cl` (stereo not given), with 1.3%.
Then `CCc1nc2c(cnn2CC)c(NC2CCOCC2)c1CNC(=O)N1CCOCC1`, with 3.81%; and `COc1ccc(NC(=O)[C@H](Cc2ccccc2)Nc2cc(C)nc(NCCc3ccccc3)n2)cc1`, with 5.74%.
Take `Clc1cc(Cl)c2cc(CN[C@H]3CCC[C@@H]3CNc3nc4ccccc4[nH]3)[nH]c2c1`: the inhibition came out at 0.55%.
In the case of `N#Cc1ccc(-c2ccc(C(=O)NCC3CCN(CCN4CCC(c5ccc6c(c5OCC(N)=O)CCCC6)CC4)CC3)cc2)cc1`, the inhibition is -0.38%.
Then `COc1ccc2c(=NN=CC=Cc3ccccc3)cc(C)[nH]c2c1`, with 0.78%; and `O=C(NC1CCN(c2ccnc3cc(Cl)ccc23)C1)c1ccc(C(F)(F)F)cc1` (stereo not given), with 3.93%; and `CCc1nc2c(N)nc(N)nc2nc1-c1ccc(OC)cc1`, with 0.85%.
As to `CCCCCCCCCc1c(C)[nH]c2ccccc2c1=O`, the inhibition is -1.28%.
For `CCCN(CC1CC1)c1ncc(-c2ccccc2CNCc2ccccc2O)cn1`, the inhibition turned out to be 11.8%.
For `Cc1ccccc1C1CCN(C2CCC(NC(=O)/C=C/c3ccc(C(F)(F)F)cc3)CC2)CC1` (stereo not given) the value was 0.43%; for `COc1cccc(NC(=O)NC2CCN(c3ccnc(Nc4cc(OC)c(OC)c(OC)c4)n3)C2)c1` (stereo not given), 1.18%; for `O=C(NCCN1CCCCC1)c1cccc(Nc2nccc(Nc3ccc(Oc4ccccc4)cc3)n2)c1`, -0.01%.
Then `Fc1cc(CN2CCCC2)ccc1OCCCN1CCN(c2cccc(Cl)c2Cl)CC1`, with 4.56%.
For `CC(C)NCc1ccc(-c2ccc(CN3CCCC(c4ccccc4)C3)cc2)c(C(=O)NCC2CCCCC2)c1` (stereo not given) the value was -0.28%; for `CC1CN(c2cnn(Cc3ccc(NC(=O)Nc4cccc(C(F)(F)F)c4)cc3)c(=O)c2Cl)CC(C)N1` (stereo not given), 3.97%; for `Cc1ccc(-c2noc(COc3ccccc3C(=O)NC3CCCC3)n2)cc1`, 3.88%.
Take `CCOc1ccc2c(=NN=Cc3cc(OC)c(OC)c(OC)c3)cc(C)[nH]c2c1`: the inhibition was 2.5%.
For `COc1cc2c(cc1S(=O)(=O)c1ccc(NC(=O)Nc3ccc(F)cc3)cc1)CCN(C)CC2` the value was 3.01%.
Then `O=[N+]([O-])c1cccc(CNCC2CCN(CCc3ccccc3)CC2)c1`, with 2.35%.
